Experimental data: article PMC11006913

Assays:
NKX2-5 [1] = molecular target: NKX2-5 (Homo sapiens, UniProt P52952 125-210, R139K); assay: PBM; 200 nM protein, PBS; conditions: dsDNA, one strand shown
NKX2-5 [2] = molecular target: NKX2-5 (Homo sapiens, UniProt P52952 125-210); assay: PBM; 200 nM protein, PBS; conditions: dsDNA, one strand shown
NKX2-5 (Homo sapiens, UniProt P52952 125-210), sequence (P52952 125-210): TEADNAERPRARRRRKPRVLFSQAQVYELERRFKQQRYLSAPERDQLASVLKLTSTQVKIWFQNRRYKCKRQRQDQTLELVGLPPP

NKX2-5 (Homo sapiens, UniProt P52952 125-210, R139K), sequence (P52952 125-210 R139K): as the sequence (P52952 125-210) above, with R15K counted along it

Sequence	binding signal (NKX2-5 [1])	binding signal (NKX2-5 [2])
ATAAGTGA	12.2 upbm affinity estimate (log intensity, higher = more binding, comparable within an allelic series)	12 upbm affinity estimate (log intensity, higher = more binding, comparable within an allelic series)
CCCTTAAC	10.9 upbm affinity estimate (log intensity, higher = more binding, comparable within an allelic series)	10.8 upbm affinity estimate (log intensity, higher = more binding, comparable within an allelic series)
GCCCTCTA	10.4 upbm affinity estimate (log intensity, higher = more binding, comparable within an allelic series)	10.5 upbm affinity estimate (log intensity, higher = more binding, comparable within an allelic series)
GCTGCGAC	8.9 upbm affinity estimate (log intensity, higher = more binding, comparable within an allelic series)	8.94 upbm affinity estimate (log intensity, higher = more binding, comparable within an allelic series)
CCCGAGGC	9.04 upbm affinity estimate (log intensity, higher = more binding, comparable within an allelic series)	9.06 upbm affinity estimate (log intensity, higher = more binding, comparable within an allelic series)
CCTGGCAG	8.78 upbm affinity estimate (log intensity, higher = more binding, comparable within an allelic series)	8.78 upbm affinity estimate (log intensity, higher = more binding, comparable within an allelic series)
ACCATGGT	9.14 upbm affinity estimate (log intensity, higher = more binding, comparable within an allelic series)	9.06 upbm affinity estimate (log intensity, higher = more binding, comparable within an allelic series)
CACTGCCG	9 upbm affinity estimate (log intensity, higher = more binding, comparable within an allelic series)	8.89 upbm affinity estimate (log intensity, higher = more binding, comparable within an allelic series)
CGGACCCC	9.12 upbm affinity estimate (log intensity, higher = more binding, comparable within an allelic series)	9.03 upbm affinity estimate (log intensity, higher = more binding, comparable within an allelic series)
ACCGGAGC	8.8 upbm affinity estimate (log intensity, higher = more binding, comparable within an allelic series)	8.81 upbm affinity estimate (log intensity, higher = more binding, comparable within an allelic series)
GGCTCTTA	11.7 upbm affinity estimate (log intensity, higher = more binding, comparable within an allelic series)	11.6 upbm affinity estimate (log intensity, higher = more binding, comparable within an allelic series)
CTGATCAG	8.97 upbm affinity estimate (log intensity, higher = more binding, comparable within an allelic series)	8.87 upbm affinity estimate (log intensity, higher = more binding, comparable within an allelic series)
ATAAGATG	10.5 upbm affinity estimate (log intensity, higher = more binding, comparable within an allelic series)	10.6 upbm affinity estimate (log intensity, higher = more binding, comparable within an allelic series)
TCACTCGA	10.9 upbm affinity estimate (log intensity, higher = more binding, comparable within an allelic series)	10.9 upbm affinity estimate (log intensity, higher = more binding, comparable within an allelic series)
CGGCCAGC	8.6 upbm affinity estimate (log intensity, higher = more binding, comparable within an allelic series)	8.71 upbm affinity estimate (log intensity, higher = more binding, comparable within an allelic series)
CTAGTACA	10.5 upbm affinity estimate (log intensity, higher = more binding, comparable within an allelic series)	10.6 upbm affinity estimate (log intensity, higher = more binding, comparable within an allelic series)
CGGCGTAC	8.9 upbm affinity estimate (log intensity, higher = more binding, comparable within an allelic series)	8.89 upbm affinity estimate (log intensity, higher = more binding, comparable within an allelic series)

Sequence	binding signal (NKX2-5 [1])	binding signal (NKX2-5 [2])
AGTGCCTA	11.2 upbm affinity estimate (log intensity, higher = more binding, comparable within an allelic series)	11.1 upbm affinity estimate (log intensity, higher = more binding, comparable within an allelic series)
ACCACTCT	11.3 upbm affinity estimate (log intensity, higher = more binding, comparable within an allelic series)	11.2 upbm affinity estimate (log intensity, higher = more binding, comparable within an allelic series)
GGCTATTA	10.7 upbm affinity estimate (log intensity, higher = more binding, comparable within an allelic series)	10.6 upbm affinity estimate (log intensity, higher = more binding, comparable within an allelic series)
ACGGTCCA	8.85 upbm affinity estimate (log intensity, higher = more binding, comparable within an allelic series)	8.85 upbm affinity estimate (log intensity, higher = more binding, comparable within an allelic series)
CGCGAGCC	8.97 upbm affinity estimate (log intensity, higher = more binding, comparable within an allelic series)	8.93 upbm affinity estimate (log intensity, higher = more binding, comparable within an allelic series)
AAGTGAGT	11.4 upbm affinity estimate (log intensity, higher = more binding, comparable within an allelic series)	11.4 upbm affinity estimate (log intensity, higher = more binding, comparable within an allelic series)
AACGGTGG	9.06 upbm affinity estimate (log intensity, higher = more binding, comparable within an allelic series)	8.98 upbm affinity estimate (log intensity, higher = more binding, comparable within an allelic series)
ACCAGGGC	8.76 upbm affinity estimate (log intensity, higher = more binding, comparable within an allelic series)	8.77 upbm affinity estimate (log intensity, higher = more binding, comparable within an allelic series)
ACTTATCG	11.2 upbm affinity estimate (log intensity, higher = more binding, comparable within an allelic series)	11.2 upbm affinity estimate (log intensity, higher = more binding, comparable within an allelic series)
CAAGTGCC	12.3 upbm affinity estimate (log intensity, higher = more binding, comparable within an allelic series)	–
CAGTTGGC	8.87 upbm affinity estimate (log intensity, higher = more binding, comparable within an allelic series)	8.7 upbm affinity estimate (log intensity, higher = more binding, comparable within an allelic series)
ATACTCCA	10.6 upbm affinity estimate (log intensity, higher = more binding, comparable within an allelic series)	10.4 upbm affinity estimate (log intensity, higher = more binding, comparable within an allelic series)
GCAACGCA	9.03 upbm affinity estimate (log intensity, higher = more binding, comparable within an allelic series)	8.99 upbm affinity estimate (log intensity, higher = more binding, comparable within an allelic series)
CCGGAGAC	8.74 upbm affinity estimate (log intensity, higher = more binding, comparable within an allelic series)	8.76 upbm affinity estimate (log intensity, higher = more binding, comparable within an allelic series)
CCAACGCA	8.88 upbm affinity estimate (log intensity, higher = more binding, comparable within an allelic series)	8.96 upbm affinity estimate (log intensity, higher = more binding, comparable within an allelic series)
CCGCAGTC	8.8 upbm affinity estimate (log intensity, higher = more binding, comparable within an allelic series)	8.72 upbm affinity estimate (log intensity, higher = more binding, comparable within an allelic series)
CTCATAAG	10.8 upbm affinity estimate (log intensity, higher = more binding, comparable within an allelic series)	10.9 upbm affinity estimate (log intensity, higher = more binding, comparable within an allelic series)
